Inconclusive results are not listed. The source made the active and inactive calls. Unless noted, the call rests on the fitted dose curve; in most records, active means well fitted curve in the direction sought with a large enough effect in the repeat runs; inconclusive means weak or mixed curves; inactive means no such curve, though single readings can be large; an effect the other way counts as inactive or inconclusive.
What was measured:
[1] = qHTS assay to identify small molecule agonists of H2AX (AID 1224845; active means well fitted activation curve with a large enough effect in the signal ratio in the repeat runs, not every such curve was filed as active; the % refers to the signal ratio)
In short: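 Phospho-H2AX Ser139 measured by HTRF (ex 320 nm; em 665 and 620 nm) after 24 hr antibody incubation. Compounds, 15 concentrations, 0.76% DMSO, were applied to CHO-K1 cells for 3hr at 37C before lysis.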

[2] = qHTS assay to identify small molecule agonists of the hypoxia (HIF-1) signaling pathway (AID 1224846; active means well fitted activation curve with a large enough effect in the signal ratio in the repeat runs, not every such curve was filed as active; the % refers to the signal ratio)
In short: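 Beta-lactamase FRET read-out (CCF4-AM substrate) from ME-180 cells carrying an HRE-driven bla reporter, after 17 hrs compound exposure at 37C/5% CO2. Cells were seeded at 2,000 per well in 0.5% dialyzed FBS medium and preincubated 5 hrs.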

[3] = qHTS assay to identify small molecule agonists of H2AX - cell viability counter screen (AID 1224847; calls by dose curve; further: top concentration of the series differs between compounds; nearly all actives have a fitted effect of over 30% in size)
In short: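 Quantitative HTS viability measurement: CHO-K1 wild-type cells in serum (10% FBS) medium, short 3 hr drug exposure at 37C with 0.76% DMSO, CellTiter-Glo luminescent detection.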

[4] = qHTS assay to identify small molecule antagonists of the estrogen related receptor (ERR) signaling pathway from Tox21 library (AID 1224848); further: nearly all actives have a fitted effect of over 50% in size
In short: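 ERR cell line, 2,000 cells/well. 6 h settle, then compound (DMSO) added; 18 h at 37 C; ONE-Glo luminescence after 30 min RT.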

[5] = qHTS RealTime-Glo MT Cell Viability Assay in HepG2 cells - 24 hour (AID 1224867); further: nearly all actives have a fitted effect of over 50% in size
In short: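 Tox21 10K library screened in qHTS format on HepG2 cells carrying RealTime-Glo reagents. Compounds were added after a 5 h preincubation, and the luminescent signal from continuous culture was measured repeatedly during 40 h treatment.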

[6] = qHTS RealTime-Glo MT Cell Viability Assay in HEK293 cells - 32 hour (AID 1224868); further: top concentration of the series differs between compounds; nearly all actives have a fitted effect of over 50% in size
In short: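 Luminescence generated by NanoLuc from substrate produced by living HEK293 cells served as the viability signal. Each value reflects the reading at its stated time point during continuous 40 h compound exposure at 37 C.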

[7] = qHTS RealTime-Glo MT Cell Viability Assay in HepG2 cells - 40 hour (AID 1224870); further: nearly all actives have a fitted effect of over 50% in size
In short: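 Real-time viability: cells seeded at 600 per well together with NanoLuc and cell-permeant prosubstrate, compounds added after 5 h incubation. Luminescence tracked at 0, 8, 16, 24, 32 and 40 h of exposure.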

[8] = A CellTox Green Cytotoxicity Assay to monitor cytotoxicity in HEK293 cells - 0 hour (AID 1224869); further: nearly all actives have a fitted effect of over 50% in size
In short: (§1)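 Read-out: fluorescence of a cell-impermeant cyanine dye staining DNA of dead cells, proportional to cytotoxicity. HEK293, 600 cells/well with reagent, compound (23 nL DMSO) added after 5 h; reads at 0, 8, 16, 24, 32, 40 h.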

[9] = A CellTox Green Cytotoxicity Assay to monitor cytotoxicity in HEK293 cells - 40 hour (AID 1224871); further: nearly all actives have a fitted effect of over 45% in size
In short: as §1

[10] = qHTS assay to identify small molecule agonists of the estrogen related receptor (ERR) signaling pathway from Tox21 library (AID 1224849; calls by dose curve; further: nearly all actives have a fitted effect of over 15% in size); conditions: ERR reporter cell line, ONE-Glo luciferase, 18 h; at 92.4 µM (top of the series) unless noted
In short: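 Luminescence readout (ONE-Glo, 30 min RT) after 18 h compound exposure at 37 C of NTP-supplied ERR reporter cells; cells were plated 6 h before compound addition by pin tool.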
On the % scale 0 is the no-effect control and ±100 the full control effect.

CS(C)(=O)=O
inactive: Potency [1] | outcome [2] | Potency [3] | Potency [4] | Potency [5] | Potency [6] | Potency [7]

C=C(C)C(=O)OCCC[Si](Cl)(Cl)Cl
inactive: Potency [1] | outcome [2] | Potency [3] | Potency [5] | Potency [6] | Potency [8] | Potency [7] | Potency [9]

SCCCCCCCCS
inactive: Potency [1] | outcome [2] | Potency [3] | Potency [5] | Potency [6] | Potency [8] | Potency [7]

Brc1ccccn1
inactive: Potency [1] | outcome [2] | Potency [3] | Potency [5] | Potency [6] | Potency [8] | Potency [7] | Potency [9]

C/C=C/C(=O)C1=C(C)CCCC1(C)C
inactive: Potency [1] | outcome [2] | Potency [3] | activity change, positive = activation [10] -5.63% | Potency [5] | Potency [8] | Potency [7]

C=C/C=C/C=C/CCCCC
inactive: activation (H2AX phosphorylation) [1] 0.418% [at 31.6 µM] | activation [2] 0.434% [at 15.8 µM] | activity change, negative = cytotoxicity [3] -1.43% [at 31.6 µM] | activity, negative = inhibition [4] 3.04% [at 19 µM] | activity change, positive = activation [10] 1.56% [at 19 µM] | activity change, negative = cytotoxicity [5] -0.964% [at 15.8 µM] | cytotoxicity [8] -0.619% [at 15.8 µM] | activity change, negative = cytotoxic [7] 24.6% [at 15.8 µM] | cytotoxicity increase [9] 10.9% [at 15.8 µM]

C[Si](C)(C)Cl
inactive: Potency [1] | outcome [2] | Potency [3] | Potency [4] | activity change, positive = activation [10] 0.496% | Potency [5] | Potency [8] | Potency [7] | Potency [9]

CC(=O)OC1CCCCC1
inactive: Potency [1] | outcome [2] | Potency [3] | Potency [4] | activity change, positive = activation [10] 5.62% | Potency [5] | Potency [6] | Potency [8] | Potency [9]

Cc1ccc2ccc3cccc4ccc1c2c34
inactive: Potency [1] | outcome [2] | Potency [3] | activity change, positive = activation [10] -32.5% | Potency [5] | Potency [8] | Potency [7]

CCCCCCCCCC(=O)N(C)C
inactive: Potency [1] | outcome [2] | Potency [3] | Potency [4] | activity change, positive = activation [10] 3.98% | Potency [5] | Potency [8] | Potency [7]

CCc1cccc(CC)c1NC(=O)C(=O)O
inactive: Potency [1] | outcome [2] | Potency [3] | Potency [4] | activity change, positive = activation [10] -1.7% | Potency [5] | Potency [6] | Potency [8] | Potency [7] | Potency [9]

CCc1c(C(=O)O)c(=O)cnn1-c1ccc(Cl)cc1
inactive: Potency [1] | outcome [2] | Potency [3] | Potency [4] | activity change, positive = activation [10] 3.84% | Potency [5] | Potency [8] | Potency [7] | Potency [9]

Cc1cncc(C)c1
inactive: Potency [1] | outcome [2] | Potency [3] | Potency [4] | Potency [5] | Potency [6] | Potency [7]

CCC(C)c1ccccc1 (stereo unspecified)
inactive: Potency [1] | outcome [2] | Potency [3] | Potency [5] | Potency [6] | Potency [8] | Potency [7]

CCOCN(C(=O)CS(=O)(=O)O)c1c(C)cccc1CC
inactive: Potency [1] | outcome [2] | Potency [3] | Potency [5] | Potency [6] | Potency [8]

Cc1cccc(C)n1
inactive: Potency [1] | outcome [2] | Potency [3] | Potency [5] | Potency [6] | Potency [8] | Potency [7]

Cc1cnccn1
inactive: Potency [1] | outcome [2] | Potency [3] | Potency [4] | activity change, positive = activation [10] -1.47% | Potency [5] | Potency [8] | Potency [7]

CC(C)=C1CC[C@@H](C)CC1=O
inactive: Potency [1] | outcome [2] | Potency [3] | Potency [5] | Potency [6] | Potency [8] | Potency [7]

COc1cccc(CCc2ccccc2OCC(CN(C)C)OC(=O)CCC(=O)O)c1 (stereo unspecified)
inactive: Potency [1] | outcome [2] | Potency [3] | Potency [4] | activity change, positive = activation [10] -1.11% [at 42.5 µM] | Potency [5] | Potency [8] | Potency [7] | Potency [9]

CCCCOCC
inactive: Potency [1] | outcome [2] | Potency [3] | Potency [4] | activity change, positive = activation [10] -0.464% | Potency [5] | Potency [8] | Potency [7] | Potency [9]

O=C[C@H](O)[C@H](O)[C@H](O)CO
inactive: Potency [1] | outcome [2] | Potency [3] | Potency [5] | Potency [6] | Potency [8] | Potency [7]

CCCCCCCOC(=O)c1ccccc1C(=O)OCCCCCCC
inactive: Potency [1] | outcome [2] | Potency [3] | Potency [4] | activity change, positive = activation [10] 1.61% | Potency [5] | Potency [8] | Potency [7] | Potency [9]

O=S(=O)(O)CCCN1CCOCC1
inactive: Potency [1] | outcome [2] | Potency [3] | Potency [4] | activity change, positive = activation [10] -0.481% | Potency [5] | Potency [8] | Potency [7] | Potency [9]

CCOC(=O)CC(C)O (stereo unspecified)
inactive: Potency [1] | outcome [2] | Potency [3] | Potency [4] | activity change, positive = activation [10] -9.04% | Potency [5] | Potency [6] | Potency [8] | Potency [7] | Potency [9]

c1ccc2c(c1)CCC2
inactive: Potency [1] | outcome [2] | Potency [5] | Potency [6] | Potency [8] | Potency [7] | Potency [9]

C/C=C/c1ccc(OC)c(OC)c1
inactive: Potency [1] | outcome [2] | Potency [3] | Potency [5] | Potency [8] | Potency [7] | Potency [9]

[O]=[Zr]
inactive: Potency [1] | outcome [2] | Potency [4] | activity change, positive = activation [10] 5.09% | Potency [5] | Potency [6] | Potency [8] | Potency [7] | Potency [9]

Source: PubChem BioAssay (Tox21)
